# Assay outcomes as filed in PubChem.
# Pf apPOL block: Pf-apPOL DNA polymerase inhibition; Recombinant Pf-apPOL, molecular beacon fluorescence, 1.5 h; inhibition, % at 10 µM; actives 0.25% (n = 210,000)
# mHTT-CaM PPI inh: disrupts binding of mutant huntingtin to calmodulin; P42858; AlphaScreen His-mHTT/GST-CaM binding, luminescence; inhibition, % at 15 µM; actives 3.6% (n = 190,000)
# A number is an active result; . = inactive; / = no result shown. Shown are actives, neighbours in structure and some others; about 3.6% of the full set was active somewhere. No stated cut-off is given here; in the data, active means inhibition above about 50%; inactive means the rest.
SMILES,Pf apPOL block,mHTT-CaM PPI inh
O=C(CN1CCC2(CC1)N=C(c1cccc(Cl)c1)C(=O)N2)Nc1ccc2c(c1)OCO2,.,53
Nc1cc(C2CCN(S(=O)(=O)c3ccccc3)CC2)no1,.,.
O=C(Nc1cccc(C(F)(F)F)c1)O[C@H]1CCC12CCCCC2,.,.
CC(C)C(=O)Oc1coc(CSc2nnc(NC(=O)c3cccs3)s2)cc1=O,73.8,82.4
NNC(=O)Cc1ccsc1,.,/
COc1ccc(OC)c(C2C3=C(CCCC3=O)Nc3nc(SC)nn32)c1 (centres undefined),.,.
O=C(c1csc(-c2ccncc2)n1)N1CCN(c2cccc(C(F)(F)F)c2)CC1,.,63
CC(=O)N1CCc2cc(Br)cc(S(=O)(=O)Nc3ccc(Br)cc3)c21,.,.
CC(NC(=O)C1CCCC1)c1nc(-c2cccc(Cl)c2)no1 (centres undefined),.,.
O=C(c1ccc(F)cc1)N1CCC(CCOc2ccccc2F)CC1,.,.
c1cc2c(cc1CN1CCc3nc(Nc4ccc5c(c4)OCCO5)ncc3C1)OCCO2,.,71
Cc1nnc(NC(=O)c2ccc(S(=O)(=O)NCc3ccc4c(c3)OCO4)o2)s1,.,100
CN(Cc1ccccc1)c1cc2c(c3c1ccn3C)C1CCC2C1 (centres undefined),.,71
CSc1ccc(CNC(=O)C2CCN(c3nnc(-c4ccc(C)cc4)o3)CC2)cc1,.,.
O=S(=O)(Nc1ccc(F)cc1)c1ccccc1,.,.
CCN1CCn2cc(C(=O)NCc3cccc(F)c3)nc2C1,.,.
CC(C)c1cc(C2CCCN2C(=O)c2nn(C)cc2Cl)no1 (centres undefined),.,.
Cn1nc(-c2nc(C3CC3)no2)c2c1CCN(C(=O)NCc1ccccc1)C2,.,.
COc1ccc(OC)c(NC(=O)C2CC(=O)N(CCc3c[nH]c4ccc(Cl)cc34)C2)c1 (centres undefined),.,81
Cc1c(NC(=O)c2cc([N+](=O)[O-])ccc2Br)cccc1-c1nc2ncccc2o1,.,.
COc1ccc(/C=C2/C(=O)ON=C2C)cc1Cl,.,.
Cc1ccc(-c2nc(-c3ccc4c(c3)ncn4CCN3CCCCC3)no2)s1,.,.
Cc1ccc(C)c(OC(C)C(=O)NCCOc2cc(N3CCCC3)ncn2)c1 (centres undefined),.,.
COc1ccc(NC(=O)N2CCC3(CC2)Nc2ccccc2-n2cccc23)c(OC)c1,.,64
COc1ccc(-c2nc(C)c3c(n2)N(C(C)C)C(=O)C3)cc1,.,.
SMILES,Pf apPOL block,mHTT-CaM PPI inh
COc1cccc(C(O)CN2CCN(c3ccc(C)cc3)CC2)c1 (centres undefined),.,.
Cc1cc(C)cc(C(=O)Nc2cc(-c3cccnc3)no2)c1,.,.
Cc1cc(Br)c(O)c(C2NC(C(=O)O)Cc3c2[nH]c2ccccc32)c1 (centres undefined),.,.
Cc1ccccc1CS(=O)(=O)CCC(=O)NC(C)c1ccccc1 (centres undefined),.,.
O=[N+]([O-])c1ccc(NN=C2CCCCCC2c2ccccc2)c([N+](=O)[O-])c1 (centres undefined),.,/
Oc1ccc2ccccc2c1N=Nc1ccccn1,.,/
CC(=O)N1N=C(c2c(-c3ccccc3)c3cc(Cl)ccc3[nH]c2=O)CC1c1ccc(Cl)cc1 (centres undefined),.,100
CCc1nnc2ccc(-c3noc(-c4cccc(F)c4)n3)cn12,.,.
Nc1ccc2nc(-c3ccccc3-c3nc4ccc(N)cc4[nH]3)[nH]c2c1,.,.
Cn1c(=O)c2c(nc3n(CCCO)c(C45CC6CC(CC(C6)C4)C5)cn23)n(C)c1=O,.,.
Clc1ccc(-c2csc(Nc3ccc(Oc4ccccc4)cc3)n2)cc1,.,52.0
Nc1ccc2nc(-c3ccc(Oc4ccc(-c5nc6ccc(N)cc6[nH]5)cc4)cc3)[nH]c2c1,.,65
O=C(NCc1ccccc1)N1CC2CCCN2c2ccccc21 (centres undefined),.,83
O=S(=O)(NC1CCCCCC1)c1ccc2nc(-c3ccccc3)[nH]c2c1,.,.
Cc1ccccc1CN1C(=O)CSc2ccc(C(=O)N3CCN(c4ccccn4)CC3)cc21,.,.
O=C1OC(c2cccc(F)c2)=N/C1=C\c1cccs1,.,.
S=C(NCc1ccco1)NC1CC1,.,/
CCSc1nnc2c(n1)OC(c1cc(OC)c(O)c(OC)c1)Nc1ccccc1-2 (centres undefined),95,.
CCn1cc(S(=O)(=O)N2CCCn3nc(-c4ccc(OC)cc4)cc3C2)cn1,.,.
O=C(Cn1c2c(c3ccccc31)CCC2)NCc1cccs1,.,.
O=C1C=C(c2ccccc2)C(=O)C=C1Cl,50,/
